Results taken from paper PMC4336329 (PLoS ONE, 2015).
The whole screen tested about 310,000 compounds, of which about 14,000 (4.5%) showed an effect of 50% or more. Effects have a minus sign here. The entries come from a sample that favours strong results as a whole.

biological target: human ether-à-go-go-related gene (hERG) potassium channel (human, UniProt Q12809); assay: primary screen, population patch clamp on CHO cells stably expressing hERG; higher = less effect of the substance
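Further: peak tail current of the secondary pulse compared with the same well before compound.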

Sequence of human ether-à-go-go-related gene (hERG) potassium channel (Q12809 whole entry, looked up): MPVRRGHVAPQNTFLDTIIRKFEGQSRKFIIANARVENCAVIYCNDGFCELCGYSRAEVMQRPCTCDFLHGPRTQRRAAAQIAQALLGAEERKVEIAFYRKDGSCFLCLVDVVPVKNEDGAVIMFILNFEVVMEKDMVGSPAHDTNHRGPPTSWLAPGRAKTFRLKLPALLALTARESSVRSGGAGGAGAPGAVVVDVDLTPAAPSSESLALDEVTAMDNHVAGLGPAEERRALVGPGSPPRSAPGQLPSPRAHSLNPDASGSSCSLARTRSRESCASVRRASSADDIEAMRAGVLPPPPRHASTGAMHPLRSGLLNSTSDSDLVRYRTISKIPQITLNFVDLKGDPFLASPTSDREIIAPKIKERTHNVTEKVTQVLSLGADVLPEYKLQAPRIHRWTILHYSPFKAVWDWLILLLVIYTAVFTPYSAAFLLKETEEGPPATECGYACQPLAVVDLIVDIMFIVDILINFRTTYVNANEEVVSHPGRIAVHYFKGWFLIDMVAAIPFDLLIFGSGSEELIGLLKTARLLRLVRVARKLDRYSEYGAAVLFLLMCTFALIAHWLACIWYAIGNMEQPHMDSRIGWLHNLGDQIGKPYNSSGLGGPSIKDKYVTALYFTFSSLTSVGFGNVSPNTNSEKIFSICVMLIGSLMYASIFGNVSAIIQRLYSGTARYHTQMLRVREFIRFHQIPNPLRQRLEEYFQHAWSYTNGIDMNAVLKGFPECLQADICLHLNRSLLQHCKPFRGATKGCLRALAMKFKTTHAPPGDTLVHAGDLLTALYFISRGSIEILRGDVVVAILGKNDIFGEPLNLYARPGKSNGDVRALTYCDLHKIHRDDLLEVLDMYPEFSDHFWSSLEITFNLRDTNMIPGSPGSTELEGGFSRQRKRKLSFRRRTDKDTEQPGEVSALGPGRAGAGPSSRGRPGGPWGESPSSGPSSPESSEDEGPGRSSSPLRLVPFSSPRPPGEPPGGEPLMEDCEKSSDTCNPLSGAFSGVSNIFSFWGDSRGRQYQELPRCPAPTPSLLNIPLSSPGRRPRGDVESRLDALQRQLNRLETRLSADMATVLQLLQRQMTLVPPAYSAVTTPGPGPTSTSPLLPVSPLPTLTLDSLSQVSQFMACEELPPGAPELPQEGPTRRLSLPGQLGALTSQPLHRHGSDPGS

SMILES | hERG current change (%, negative = inhibition) at 10uM [%]
CCN(C(=O)Cn1cnc2cc([N+](=O)[O-])ccc2c1=O)C1CCS(=O)(=O)C1 (stereo not shown) | 1.53
CCN(CCCNC(=O)C1CCC(=O)N1Cc1ccc(C)cc1)c1cccc(C)c1 (stereo not shown) | -24.9
O=C(c1ccccc1)N1CCN(C(=O)c2cc3nc(-c4ccccc4)cc(C(F)(F)F)n3n2)CC1 | -51.1
Cc1ccc2cc(/C=C/C(=O)c3ccco3)c(Cl)nc2c1 | 15.2
O=C(Nc1cccc(/C=C/c2ccccn2)c1)c1ccc(-n2cncn2)c([N+](=O)[O-])c1 | -24.9
Cc1ccc2oc(C(=O)N3CCC(N4CCSCC4)CC3)c(C)c2c1 | -30.6
CCCc1cc(=O)oc2cc(C)cc(OC(C)C(=O)NCC(O)c3ccccc3)c12 (stereo not shown) | 7.42
CCCCCCCCCC(=O)N/N=C(\C)c1cccnc1 | 9.29
Cc1nc(C(=O)Nc2ccccc2Cl)cc2c1[nH]c1ccccc12 | 0.837
COc1cc2c(C(=O)OCCN(C)C)c(CSc3ccccc3)n(C)c2cc1Br | 5.67
Brc1ccccc1OCCCN1CCCC1.O=C(O)C(=O)O | -12.4
O=C(O)COCc1nc2ccccc2s1 | -7.92
Cc1ccc(OCC(=O)N2N=C(c3ccc(Cl)cc3)CC2c2ccco2)c([N+](=O)[O-])n1 (stereo not shown) | -63.3
Cc1ccc(C)c(N2CCN(C(=O)Cc3c(C(=O)O)[nH]c4ccc(Cl)cc34)CC2)c1 | 10.1
C=C1CCN([C@@H](CC(C)C)C(=O)N2CCCC2)S(=O)(=O)c2ccccc21 | -54.7
COC(=O)c1cc(NC(=O)CCc2c(C)nc3ncnn3c2C)cc(C(=O)OC)c1 | -36.1
CCCCCNc1nc(NCCCO)c(C#N)c2c1CN(C)CC2 | -75.2
Cc1cccc(NC(=O)CNC(=O)Cc2ccc(S(=O)(=O)N3CCOCC3)s2)c1C | 5.91
O=C(C1CCCC1)N1CCC(CC2CC(c3cccc(Br)c3)=NO2)(C(=O)NCC2CCCCC2)CC1 (stereo not shown) | -49.9
Cc1ccc(NC(=O)CN(C)Cc2cc(=O)n3ccsc3n2)cc1 | -7.66
CN(C)C(C)(C)C#CCCCCC#CC(C)(C)N(C)C | 16.5
CCN1C(=O)c2cccc3c(S(=O)(=O)N4CCCC4C(=O)O)ccc1c23 (stereo not shown) | 13
Cc1ccccc1/C=C1\SC(=S)N(/N=C/c2cc([N+](=O)[O-])ccc2O)C1=O | 8.13

SMILES | hERG current change (%, negative = inhibition) at 10uM [%]
O=C1CC(c2ccc(F)cc2)CC(O)=C1C=NCCN1CCN(C(=O)Nc2ccccc2)CC1 (stereo not shown) | -67.8
CCCCNCCOCCOc1ccc(Cl)cc1Br.O=C(O)C(=O)O | -57.9
C=CCC1(CC=C)CCCN1C(=O)C1CCC(=O)N(CCc2ccc(Cl)cc2)C1 (stereo not shown) | -60
COc1ccc(CCNC(=O)CCC(=O)N2CCOc3ccc(Cl)cc32)cc1OC | -20.2
Cc1ccc(/C=C/C(=O)N2CCCC(C)C2)cc1 (stereo not shown) | -8.25
COc1cc(/C=N/NC(=O)CN2CCOCC2)ccc1OCc1ccccc1 | 5.45
Cn1c(COc2ccc(F)cc2)nc2ccccc21 | -0.759
Cc1ccc(S(=O)(=O)n2[nH]c(=O)c(CCO)c2C)cc1 | 8.83
CC(C(=O)Nc1ccc(C#N)cc1)N1CCN(C(=O)C2CC2)CC1 (stereo not shown) | -61.2
Cn1c(SCC(=O)N/N=C/c2cc([N+](=O)[O-])ccc2O)nnc1-c1ccccc1 | 10.5
COc1ccc(CCN2CC(C(=O)N(C)Cc3ccc(C)o3)CCC2=O)cc1 (stereo not shown) | -6.77
Cc1ccc(Cn2c(C)c3cnn(CC(=O)NC4CCCC4)c(=O)c3c2C)cc1 | 7.2
COc1cc(CO)ccc1Oc1nc2ccccc2n2cnnc12 | 10.7
Cc1ccc2c(c1)N(C(=O)CCC(=O)N1CCN(c3ccccc3)CC1)CCO2 | -43.8
CC(C)C(=O)NNC(=O)c1csc(CS(=O)(=O)c2ccc(Cl)cc2)n1 | -1.62
O=S(=O)(c1ccc(SCCO)nc1)N1CCOCC1 | -2
CC(=O)Nc1cc(C(=O)O)ccc1S(=O)(=O)c1ccc(C)cc1 | 6.18
O=C1NCCc2c1[nH]c1ccccc21 | -77
O=C(CN1CC[n+]2c(-c3cccs3)csc21)c1ccc(-c2ccccc2)cc1.[Br-] | -54.3
Cc1ccc2c(c1)NCC(C(=O)NC1CCC(C)CC1)O2 (stereo not shown) | 6.16
COc1cccc(NC(=O)c2ccc(-c3ccc([N+](=O)[O-])cc3)o2)c1 | -36.2
Brc1ccc(-c2nn[nH]n2)cc1 | 11.2
Cc1oc(-c2ccc3ccccc3c2)nc1CN(C)C(C)c1ccncn1 (stereo not shown) | -49.8

SMILES | hERG current change (%, negative = inhibition) at 10uM [%]
CCc1ccccc1NC(=O)c1cc(=O)c2ccccc2o1 | -1.16
CC(C)C(=O)N(Nc1nc2ccccc2s1)C(=O)C(C)C | -0.224
COc1cc(O)c(C(CC(=O)N2CCOCC2)c2ccc3c(c2)OCO3)c(OC)c1 (stereo not shown) | 7.98
O=C(c1c[nH]c2ccccc12)N1CCOCC1 | 8.48
COC(=O)c1ccc(NC2=C(Cl)C(=O)OC2OC(=O)c2ccccc2)cc1 (stereo not shown) | -22.5
Cc1cccc(NC(=O)N(Cc2cc3cc(C)ccc3[nH]c2=O)CC2COCCO2)c1 (stereo not shown) | 6.43
O=C(NCc1ccncc1)c1cncc(Br)c1 | 10.1
C=COCCn1c(=N)n(CCC)c2ccccc21.Cl | -28.3
Cc1ccc(-c2nn(-c3ccccc3)cc2CNCc2ccccc2)cc1.Cl | 7.42
COc1cccc(C(=O)NC2CC3CCCC(C2)N3CC(=O)Nc2ccc(N(C)C)cc2)c1 (stereo not shown) | -49.3
O=C(COc1ccc2c3c(c(=O)oc2c1)CCC3)N1CCN(c2ccccc2)CC1 | -12.6
COc1ccc(NC(=O)CN(C)C(=O)C(C)Sc2ccccc2)cc1 (stereo not shown) | 5.43
CCCN1CCN(C2CCCCC2NS(=O)(=O)c2ccccc2)CC1 (stereo not shown) | -44.7
Cc1csc2ncnc(N3CCN(C(=O)Nc4ccc(OC(F)(F)F)cc4)CC3)c12 | -68
Cc1ccc(S(=O)(=O)Cn2nnnc2C(C(C)C)N2CCC(C(N)=O)CC2)cc1 (stereo not shown) | 19
Cc1cccc(NC(=O)c2ccc(Cl)c(S(=O)(=O)N3CCCCC3)c2)n1 | -71.3
O=C(NCCN1CCOCC1)c1cc([N+](=O)[O-])ccc1Cl | 6.5
CN(c1ccccc1)S(=O)(=O)c1ccc(C(=O)Nc2ccncc2)cc1 | -9.83
Cl.Fc1ccc(CCNCc2cccc(Cl)c2)cc1 | -16.5
O=C(CN1CCC(c2nc3ccccc3s2)CC1)NCc1cccs1 | -37.2
OCCC1CN(Cc2cccn2-c2ncccn2)CCN1Cc1ccccc1 (stereo not shown) | -64.2
O=C(c1cccc(C(=O)N2CCN(c3ccccc3F)CC2)c1)N1CCN(c2ccccc2F)CC1 | -2.32
Brc1ccc([C@H]2CN3CCSC3=N2)cc1.O=C(O)C(=O)O | -35.7

SMILES | hERG current change (%, negative = inhibition) at 10uM [%]
COCCn1c(Cc2ccccc2)nnc1SCC(=O)N1CCCCC1C (stereo not shown) | 7.49
Cc1cc(C)n2nc(C(=O)Nc3cccc(S(=O)(=O)N4CCCC4)c3)nc2n1 | -2.92
Cc1cc(SCC(=O)Nc2cccc(S(N)(=O)=O)c2)c(C)cc1Br | 30.8
COc1cc(O)c(C(CC(=O)N2CCCC2)c2ccc3c(c2)OCO3)c(OC)c1 (stereo not shown) | 6.4
CCOC(=O)C1(Cc2ccccc2C(F)(F)F)CCN(Cc2ccon2)CC1 | -2.88
CCCC(C)C1(CC)C(=O)NC(=Nc2ccc(F)cc2)NC1=O (stereo not shown) | 17.5
C=C1CCN([C@@H](CC(C)C)C(=O)O)S(=O)(=O)c2ccccc21 | 22.6
CCO.CCn1c(COc2ccc3c(c2)OCO3)nnc1SCC(=O)O | -0.394
O=C(Cn1c(-c2ccccc2)noc1=O)NCc1ccccc1 | 6.47
CN(/N=C/Cc1nnnn1-c1ccc(Cl)cc1)c1ccccc1 | -7.54
CCn1ccnc1CN1CCCC(C(=O)c2ccc3c4c(cccc24)CC3)C1 (stereo not shown) | -77.4
CN(Cc1ccc(OC(F)F)cc1)C(=O)c1ccccc1Sc1ccccc1C#N | -60.5
Cc1ccc(C)c(N2CCN(C(=O)Cn3cccc3)CC2)c1 | -19
CC(C)(C)NC(=O)CN(C(=O)C1CSC(=O)C1)c1ccccc1F (stereo not shown) | -0.923
CCOC(=O)C1(Cc2ccccc2)CCN(Cc2cccc3nccnc23)CC1 | -59.9
OC(CSc1ccc(F)cc1)CN1CCN(c2ccccc2)CC1 (stereo not shown) | -41.7
CC(C)CN1CCN(Cc2nc(C(C)C)cs2)CC1CCO (stereo not shown) | 1.27
Cc1nn(-c2ccccc2)c(C)c1CN(C)C(=O)c1ccc(S(=O)(=O)NCc2ccco2)cc1 | -21.2
Cc1cc(OCC(=O)NNC(=O)CCc2ccccc2)ccc1Br | 17.6
Cc1ccccc1CN1CCC(n2nccc2NC(=O)CCCc2ccccc2)CC1 | -49.3
CCOc1ccc(S(=O)(=O)NCc2cccnc2)cc1 | 15.5
O=C1CC2(CCN(S(=O)(=O)c3ccccc3)CC2)Oc2ccccc21 | -84.6
